# Experimental data reported in PubChem BioAssay (EPA / NIEHS).
# “And” between values parts separate entries of the source, which are not always exact repeats. Identical values can stand only once. The source made the active and inactive calls. Rule for the calls: active = hit-call score of the fitted dose curve at least 0.9, where 1 is the maximum; inactive = score below 0.9.
# Read-out: Interleukin 17A (IL17A), IL17A (gene 3605)
# Assay: BSK_BT_xIL17A: BioMAP Diversity Plus: BT Assay for Interleukin 17A (IL17A) Biomarker Activity (AID 2284229)
# Settings: primary human B cells with PBMC
# In short: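 Co-culture of human B cells and PBMC, dosed for 24 h in 96-well format. Secreted IL-17A measured with Luminex xMAP; gain-direction fitting against DMSO as baseline.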
SMILES,outcome,AC50
CC=C(C)C=CC=C(C)C,inactive,–
O=C(O)C(F)(F)C(F)(F)C(F)(F)C(F)(F)C(=O)O,inactive,–
CCN1CN(CC)CN(CC)C1,inactive,–
CCOC(=O)/C=C\C(=O)OCC,inactive,–
CCc1cccc(C)c1N(C(=O)CS(=O)(=O)O)C(C)COC (stereo unspecified),inactive,–
CCCCC1C(=O)N(c2ccccc2)N(c2ccccc2)C1=O,inactive,–
COc1ccc(C(=O)/C(Br)=C\C(=O)O)cc1,–,24.3 µM (active) and 25.6 µM (active)
O=C(Cl)c1c(Cl)c(Cl)c(C(=O)Cl)c(Cl)c1Cl,inactive,–
Cc1c(O)cccc1O,inactive,–
CCCCCC1=CCCC1=O,inactive,–
C=CC(=O)NCOCCCC,inactive,–
CCOC(=O)C1=NN(c2ccc(Cl)cc2Cl)C(C)(C(=O)OCC)C1 (stereo unspecified),inactive,–
Nc1cccc(N)n1,inactive,–
O=C1CCCCCCCCCCCN1,inactive,–
CCCCCCOC(=O)CCCCC(=O)OCCCCCC,inactive,–
CCCCCCCCCCCC(C)=O,inactive,–
CC/C=C\C/C=C\C/C=C\CCCCCCCC(=O)OC,–,12 µM (active)
CC(c1cc(C(C)(C)C)cc(C(C)(C)C)c1O)c1cc(C(C)(C)C)cc(C(C)(C)C)c1O,–,17.2 µM (active)
C=CC(=O)OCC(C)OCC(C)OCC(C)OC(=O)C=C (stereo unspecified),–,7.92 µM (active)
Oc1ccc(/C=C/c2cc(O)cc(O)c2)cc1,–,20 µM (active)
CC1=CC=C(C(C)C)CC1,inactive,–
CCCCCCC=O,inactive,–
C[N+](C)(C)CCCNS(=O)(=O)C(F)(F)C(F)(F)C(F)(F)C(F)(F)C(F)(F)C(F)(F)C(F)(F)C(F)(F)F,–,30 µM (active)

# Read-out: Vascular cell adhesion molecule 1 (VCAM1), VCAM1 (gene 7412)
# Assay: BSK_MyoF_VCAM1: BioMAP Diversity Plus: MyoF Assay for Vascular cell adhesion molecule 1 (VCAM1) Biomarker Activity (AID 2284231)
# Settings: primary human lung fibroblasts
# In short: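 Primary human lung fibroblasts (BioMAP MyoF system) dosed with chemical, VCAM-1 measured by ELISA 24 hours later. Fitted in the positive direction against DMSO; parallel SRB staining assessed cytotoxicity.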
SMILES,outcome,AC50
CC=C(C)C=CC=C(C)C,inactive,–
O=C(O)C(F)(F)C(F)(F)C(F)(F)C(F)(F)C(=O)O,inactive,–
CCN1CN(CC)CN(CC)C1,inactive,–
CCOC(=O)/C=C\C(=O)OCC,inactive,–
CCc1cccc(C)c1N(C(=O)CS(=O)(=O)O)C(C)COC (stereo unspecified),inactive,–
CCCCC1C(=O)N(c2ccccc2)N(c2ccccc2)C1=O,inactive,–
COc1ccc(C(=O)/C(Br)=C\C(=O)O)cc1,–,25.5 µM (active) and 10.5 µM (active)
O=C(Cl)c1c(Cl)c(Cl)c(C(=O)Cl)c(Cl)c1Cl,inactive,–
Cc1c(O)cccc1O,inactive,–
CCCCCC1=CCCC1=O,inactive,–
C=CC(=O)NCOCCCC,inactive,–
CCOC(=O)C1=NN(c2ccc(Cl)cc2Cl)C(C)(C(=O)OCC)C1 (stereo unspecified),inactive,–
Nc1cccc(N)n1,inactive,–
O=C1CCCCCCCCCCCN1,inactive,–
CCCCCCOC(=O)CCCCC(=O)OCCCCCC,inactive,–
CCCCCCCCCCCC(C)=O,inactive,–
CC/C=C\C/C=C\C/C=C\CCCCCCCC(=O)OC,–,11.1 µM (active)
CC(c1cc(C(C)(C)C)cc(C(C)(C)C)c1O)c1cc(C(C)(C)C)cc(C(C)(C)C)c1O,inactive,–
C=CC(=O)OCC(C)OCC(C)OCC(C)OC(=O)C=C (stereo unspecified),–,30.1 µM (active)
Oc1ccc(/C=C/c2cc(O)cc(O)c2)cc1,inactive,–
CC1=CC=C(C(C)C)CC1,inactive,–
CCCCCCC=O,inactive,–
C[N+](C)(C)CCCNS(=O)(=O)C(F)(F)C(F)(F)C(F)(F)C(F)(F)C(F)(F)C(F)(F)C(F)(F)C(F)(F)F,–,44.5 µM (active) and 57 µM (active)
